# Source: PubChem BioAssay
# For some of these results: Results with a measured potency or affinity are listed apart. The list shows a part of the results. Results filed as inconclusive are left out. Activity calls are given as the source filed them. Unless noted, the rule behind the calls is not given here.
# Columns and labels:
# [1] = A549 cell cytotoxicity, dose response, cytotoxicity control, plate reader, cherry-pick, antagonist series (AID 743412);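 note: 0% = neutral control wells and -100% = positive control wells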
# [2] = Ring1 mRNA increase in mouse ESCs, confirmation, esBAF inhibitor project, cell-based, mouse ESC, RT-qPCR, cherry-pick (AID 743176;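 active = Ring1 gene expression raised more than 2-fold over untreated cells in both replicates at either tested dose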;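 note: Ring1 transcript normalised to actin housekeeping signal by TaqMan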); settings: mouse ESC E14, Ring1 mRNA RT-qPCR fold change, stronger effect = higher value
# [3] = Fgf4 mRNA decrease in mouse ESCs, confirmation, esBAF inhibitor project, cell-based, mouse ESC, RT-qPCR, cherry-pick (AID 743177;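 active = Fgf4 expression under 0.8 fold of control in both repeat measurements at one or both tested doses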;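 note: Fgf4 transcript normalised to actin in duplex TaqMan qPCR; cells exposed to compound for 24 h before lysis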); settings: mouse ESC E14, Fgf4 mRNA qPCR fold change, stronger effect = lower value
# [4] = esBAF inhibition via Bmi1 de-repression, confirmation, cell-based, RT-qPCR, mouse ESC, single point, cherry-pick (AID 743180;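 active = Bmi1 expression fold change above 6 at either tested concentration, seen in replicate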); settings: mouse ESC E14, Bmi1 mRNA qPCR fold, stronger effect = higher value
# [5] = A549 cell cytotoxicity, cytotoxicity control, plate reader, single point, cherry-pick (AID 743188); settings: at 25 µM
# [6] = HepG2 cell cytotoxicity, cytotoxicity control, plate reader, single point, cherry-pick (AID 743189; in the data active = activity change below about -50%); settings: at 25 µM, stronger effect = lower value
# [7] = HEK293 cell cytotoxicity, cytotoxicity control, plate reader, single point, cherry-pick (AID 743190; in the data active = activity change below about -38%, passing the limit was not always enough); settings: at 25 µM
# [8] = HepG2 cell cytotoxicity, dose response, cytotoxicity control, plate reader, cherry-pick, antagonist series (AID 743416);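 note: 0% = neutral control wells and -100% = positive control wells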
smiles,measurement,setting,value
C=CCN1CCN(C(=O)CCCc2ccccc2)CC1,outcome,[1],inactive
O=C(CN1C(=O)c2ccccc2S1(=O)=O)Nc1ncc(Cl)cc1Cl,outcome,[1],inactive
Cc1cc(Cl)nc(NC(=O)Nc2cccc(Cl)c2)n1,fold change,"[2]; Ring1 fold increase, at 7 µM",1.34
same,fold change,[2]; at 33 µM,1.28 (inactive)
same,Fgf4 expression fold change,"[3]; Fgf4 expression, at 7 µM",0.987
same,Fgf4 expression fold change,[3]; at 33 µM,1.08 (inactive)
same,fold change,"[4]; Bmi1 de-repression, at 7 µM",1.61
same,fold change,[4]; at 33 µM,1.24 (inactive)
same,cell viability change % (negative = cytotoxic),[5],-1.39% (inactive)
same,"activity change, negative = inhibition",[6],-22.4% (inactive)
same,"activity change, negative = inhibition",[7],1.81% (inactive)
CCS(=O)(=O)n1nc(-c2ccc(OC)cc2)nc1SC,fold change,"[2]; Ring1 fold increase, at 7 µM",1.25
same,fold change,[2]; at 33 µM,1.01 (inactive)
same,Fgf4 expression fold change,"[3]; Fgf4 expression, at 7 µM",0.938
same,Fgf4 expression fold change,[3]; at 33 µM,1.05 (inactive)
same,fold change,"[4]; Bmi1 de-repression, at 7 µM",1.24
same,fold change,[4]; at 33 µM,1.6 (inactive)
same,cell viability change % (negative = cytotoxic),[5],-13.7% (inactive)
same,"activity change, negative = inhibition",[6],-11.2% (inactive)
same,"activity change, negative = inhibition",[7],-16.8% (inactive)
COc1ccc(N=Cc2c(O)[nH]c3ccccc23)cc1OC,fold change,"[2]; Ring1 fold increase, at 7 µM",1.32
same,fold change,[2]; at 33 µM,1.03 (inactive)
same,Fgf4 expression fold change,"[3]; Fgf4 expression, at 7 µM",1.1
same,Fgf4 expression fold change,[3]; at 33 µM,1.2 (inactive)
same,fold change,"[4]; Bmi1 de-repression, at 7 µM",1.45
same,fold change,[4]; at 33 µM,2 (inactive)
same,cell viability change % (negative = cytotoxic),[5],0.475% (inactive)
same,"activity change, negative = inhibition",[6],24% (inactive)
same,"activity change, negative = inhibition",[7],-17.2% (inactive)
C/C(=C\C(=O)c1cccnc1)Nc1ccc(C)c(C)c1,fold change,"[2]; Ring1 fold increase, at 7 µM",1.22
same,fold change,[2]; at 33 µM,1.07 (inactive)
same,Fgf4 expression fold change,"[3]; Fgf4 expression, at 7 µM",1.06
same,Fgf4 expression fold change,[3]; at 33 µM,0.903 (inactive)
same,fold change,"[4]; Bmi1 de-repression, at 7 µM",1.46
same,fold change,[4]; at 33 µM,1.59 (inactive)
same,cell viability change % (negative = cytotoxic),[5],-3.61% (inactive)
same,"activity change, negative = inhibition",[6],12.6% (inactive)
same,"activity change, negative = inhibition",[7],-0.923% (inactive)
COCCn1c(C)cc(C(=O)CSc2nc3ccccc3s2)c1C,outcome,[1],inactive
O=C(NCCc1ccccc1)c1ccc2c(c1)OCCO2,outcome,[1],inactive
Cc1ccc(-c2csc(Nc3ccccn3)n2)cc1,outcome,[1],inactive
Cc1ccc(-c2nc(-c3ccncc3)no2)cc1C,outcome,[1],inactive
COc1ccc(C(=O)CCc2ccccc2O)c(OC)c1,fold change,"[2]; Ring1 fold increase, at 7 µM",1.29
same,fold change,[2]; at 33 µM,1.23 (inactive)
same,Fgf4 expression fold change,"[3]; Fgf4 expression, at 7 µM",0.836
same,Fgf4 expression fold change,[3]; at 33 µM,0.979 (inactive)
same,fold change,"[4]; Bmi1 de-repression, at 7 µM",1.55
same,fold change,[4]; at 33 µM,1.13 (inactive)
same,cell viability change % (negative = cytotoxic),[5],-6.31% (inactive)
same,"activity change, negative = inhibition",[6],-33.9% (inactive)
same,"activity change, negative = inhibition",[7],14.9% (inactive)
COc1ccc(CNC(=O)COc2ccccc2C(=O)c2cnn(-c3ccccc3)c2)cc1OC,fold change,"[2]; Ring1 fold increase, at 7 µM",1.09
same,fold change,[2]; at 33 µM,1.32 (inactive)
same,Fgf4 expression fold change,"[3]; Fgf4 expression, at 7 µM",1.03
same,Fgf4 expression fold change,[3]; at 33 µM,0.967 (inactive)
same,fold change,"[4]; Bmi1 de-repression, at 7 µM",1.36
same,fold change,[4]; at 33 µM,1.57 (inactive)
same,cell viability change % (negative = cytotoxic),[5],0.333% (inactive)
same,"activity change, negative = inhibition",[6],-55.5% (active)
same,"activity change, negative = inhibition",[7],-15.3% (inactive)
Cc1cc(C)c(Cc2c(C)nc3c(C(=O)NCc4ccco4)cnn3c2C)c(C)c1,outcome,[1],inactive
O=C(c1noc2c1CCCC2)N1CCc2ccccc2C1,fold change,"[2]; Ring1 fold increase, at 7 µM",1.38
same,fold change,[2]; at 33 µM,1.19 (inactive)
same,Fgf4 expression fold change,"[3]; Fgf4 expression, at 7 µM",1.06
same,Fgf4 expression fold change,[3]; at 33 µM,1.15 (inactive)
same,fold change,"[4]; Bmi1 de-repression, at 7 µM",1.08
same,fold change,[4]; at 33 µM,1.13 (inactive)
same,cell viability change % (negative = cytotoxic),[5],-13.7% (inactive)
same,"activity change, negative = inhibition",[6],0.136% (inactive)
same,"activity change, negative = inhibition",[7],-12.4% (inactive)
CC1CCCN(c2ncnc3c2cnn3-c2ccccc2)C1 (configuration not stated),outcome,[1],inactive
Clc1cccc(Cl)c1Cn1nnc(-c2cccs2)n1,fold change,"[2]; Ring1 fold increase, at 7 µM",1.24
same,fold change,[2]; at 33 µM,0.998 (inactive)
same,Fgf4 expression fold change,"[3]; Fgf4 expression, at 7 µM",1.02
same,Fgf4 expression fold change,[3]; at 33 µM,0.892 (inactive)
same,fold change,"[4]; Bmi1 de-repression, at 7 µM",1.24
same,fold change,[4]; at 33 µM,1.5 (inactive)
same,cell viability change % (negative = cytotoxic),[5],-14.2% (inactive)
same,"activity change, negative = inhibition",[6],-32% (inactive)
same,"activity change, negative = inhibition",[7],-18.7% (inactive)
COc1ccc(-c2csc(Nc3cccc(C)n3)n2)cc1OC,fold change,"[2]; Ring1 fold increase, at 7 µM",1.32
same,fold change,[2]; at 33 µM,1.24 (inactive)
same,fold change,"[4]; Bmi1 de-repression, at 7 µM",1.47
same,fold change,[4]; at 33 µM,2.28 (inactive)
same,cell viability change % (negative = cytotoxic),[5],-8.92% (inactive)
same,"activity change, negative = inhibition",[6],29% (inactive)
same,"activity change, negative = inhibition",[7],4.06% (inactive)
O=C(Nc1ccccc1)c1cn2ccccc2n1,outcome,[1],inactive
Cc1ccc(-n2ncc3c(N4CCN(c5ccccc5)CC4)ncnc32)c(C)c1,outcome,[1],inactive
COc1ccc(C(=O)Nc2ccc3ccccc3c2)cc1,outcome,[1],inactive
c1ccc(-n2nnnc2Sc2ncnc3sc4c(c23)CCCC4)cc1,outcome,[1],inactive
CN(C)c1ccc(CSc2ccccc2)cc1,fold change,"[2]; Ring1 fold increase, at 7 µM",1.14
same,fold change,[2]; at 33 µM,1.08 (inactive)
same,fold change,"[4]; Bmi1 de-repression, at 7 µM",1.01
same,fold change,[4]; at 33 µM,0.984 (inactive)
same,cell viability change % (negative = cytotoxic),[5],5.13% (inactive)
same,"activity change, negative = inhibition",[6],-22.2% (inactive)
same,"activity change, negative = inhibition",[7],0.895% (inactive)
COc1ccc(/C=N/OCc2ccccc2C#N)c(OC)c1,fold change,"[2]; Ring1 fold increase, at 7 µM",1.08
same,fold change,[2]; at 33 µM,0.981 (inactive)
same,fold change,"[4]; Bmi1 de-repression, at 7 µM",1.34
same,fold change,[4]; at 33 µM,1.44 (inactive)
same,cell viability change % (negative = cytotoxic),[5],-7.58% (inactive)
same,"activity change, negative = inhibition",[6],-31.8% (inactive)
same,"activity change, negative = inhibition",[7],-7.24% (inactive)
CCC(=O)Nc1cc2nn(-c3ccc(OC)cc3)nc2cc1C,outcome,[1],inactive
CC(C)(C)n1ncc2c(=O)n(CC(=O)OCc3ccccc3)cnc21,outcome,[1],inactive
same,outcome,[8],inactive
Cc1cc(C(=O)CN2C(=O)c3ccccc3S2(=O)=O)c(C)n1C(C)C,outcome,[1],inactive
same,outcome,[8],inactive
O=C(O)c1ccc(N/N=C/c2ccc(OC(=O)c3cccc(Cl)c3)cc2)cc1,outcome,[1],inactive
same,outcome,[8],inactive
